Data: PubChem BioAssay AID1159580 (chemical genetic matrix, 2015)
Among all 5,500 compounds or so, about 2,000 (36%) were called active. Inconclusive results (about 18%) are left out. Rule as the data show it: active = normalized growth mostly below about 0.91 (no sharp cut-off); inconclusive = no clear call, values can overlap the other calls; inactive = mostly above about 0.92. The list shows a part of the results.

Assay: chemical genetic growth profiling, strain panel (AID 1159580);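 also: tested at 20 µM; growth read once vehicle control cultures reached saturation at 30 °C; 1 = growth at the plate median or of vehicle wells; lower values mean less growth of the strain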
Conditions: S. cerevisiae deletion strains, growth OD
[1] = locus YAL013W, strain DEP1, hits give low values
[2] = locus YBR229C, strain ROT2, hits give low values
[3] = locus YCL061C, strain MRC1, hits give low values
[4] = locus YDL101C, strain DUN1, hits give low values
[5] = locus YDR150W, strain NUM1, hits give low values
[6] = locus YEL061C, strain CIN8, hits give low values
[7] = locus YGR078C, strain PAC10, hits give low values
[8] = locus YHR030C, strain SLT2, hits give low values
[9] = locus YHR087W, strain rtc3, hits give low values
[10] = locus YJR043C, strain POL32, hits give low values
[11] = locus YJR075W, strain HOC1, hits give low values
[12] = locus YLR039C, strain RIC1, hits give low values
[13] = locus YLR058C, strain SHM2 (second series), hits give low values
[14] = locus YLR085C, strain ARP6, hits give low values
[15] = locus YLR262C, strain YPT6, hits give low values
[16] = locus YML094W, strain GIM5, hits give low values
[17] = locus YMR219W, strain ESC1, hits give low values
[18] = locus YMR263W, strain SAP30, hits give low values
[19] = locus YNL153C, strain GIM3, hits give low values
[20] = locus YNL298W, strain CLA4 (second series), hits give low values
[21] = locus YNL322C, strain KRE1, hits give low values
[22] = locus YNR030W, strain Alg12, hits give low values
[23] = locus YPL055C, strain LGE1, hits give low values
[24] = locus YPL241C, strain CIN2, hits give low values
[25] = locus YPR135W, strain CTF4, hits give low values

Measured: normalized growth

CCOC(=O)C(c1ccccc1)C(Nc1ccc(Cl)c(Cl)c1)c1ccccn1 (stereo not given)
active: [12] 1.21 [resistant]
inactive: [1] 1.01 | [2] 1.01 | [3] 1.02 | [4] 1.03 | [5] 1.02 | [6] 0.996 | [7] 1.01 | [8] 1.11 | [9] 0.986 | [10] 1.03 | [11] 1.03 | locus YKL190W, strain CNB1, hits give low values 1.01 | [13] 1.01 | [14] 1.02 | [15] 1.15 | [16] 1.01 | [17] 1 | [18] 0.985 | locus YNL128W, strain TEP1, hits give low values 1.03 | [19] 1.01 | [20] 1.01 | [21] 1.01 | [22] 1.01 | [23] 0.995 | [24] 1.01 | [25] 1.01

CCOC(=O)CNc1ccc(Cl)c(Cl)c1
inactive: [1] 0.949 | [2] 0.969 | [3] 0.977 | [4] 0.974 | [5] 0.967 | [6] 0.986 | [7] 0.958 | locus YGR229C, strain SMI1, hits give low values 0.998 | [8] 0.746 | [9] 0.978 | locus YJL187C, strain SWE1, hits give low values 0.973 | [10] 0.974 | [11] 0.927 | [12] 0.971 | [13] 0.97 | [14] 0.876 | [15] 0.975 | [16] 0.973 | [17] 0.974 | [18] 0.946 | locus YMR307W, strain GAS1, hits give low values 0.986 | [19] 0.962 | [20] 0.931 | [21] 0.971 | [22] 0.995 | [23] 0.87 | [24] 1 | [25] 0.906
